GRP78 ERSR act: qHTS for Inducers of the Endoplasmic Reticulum Stress Response (ERSR) in Human Glioma: qHTS; U87-MG GRP78 promoter luciferase reporter, 16 h; Potency, µM, for the others: top-dose activation, actives largely listed as activators; hit rate 0.02% among 420,000; AID 602332, 2012; further: potency means the concentration at half of the fitted maximal effect; series mostly up to about 76 µM; % of control where 0% means no effect; nearly all actives have a fitted effect of over 35% in size
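Stably transfected U87-MG glioma cells carrying a GRP78-based luciferase sensor; 16 h compound incubation. Luminescence end-point read 10 min after Bright-Glo addition at room temperature.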
CCT modulator: High-Throughput Screening for Modulators of Cytosolic Chaperonin Activity | purified chaperonin ATPase assay, HTRF ADP detection, 30 min | activity change, % (no concentration beside the values), hits read low | hit rate 0.3% among 360,000 | AID 651819, 2012; in the data active means activity change below about -30%; further: on the % scale 0 is the no-effect control and ±100 the full control effect
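Nucleotide hydrolysis assay: TRiC at 20–40 nM final (set by batch activity) with 10 uM ATP, 30 min at 37 °C, in presence of 76 uM compound. Detection by competitive ADP HTRF, 30 min ambient.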
Akt phos inh: HTS Assay for Inhibitors of Akt Phophorylation: Primary Screen | hit rate 0.32% among 360,000 | activity change, % for hits at 50 µM | AID 651550, 2012 | Neuro2A IGF-stimulated pAkt S473 HTRF, 20 min; stronger effect = lower value; in the data active means activity change below about -80%; inconclusive means mostly about -51% to -80%; further: on the % scale 0 is the no-effect control and ±100 the full control effect
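Single-point screen (50 µM final compound) in Neuro2A cells stimulated 20 min with 6 nM IGF at 37 deg C. After lysis, Ser473-phosphorylated Akt read by HTRF (ex 330 nm, em 615/665 nm) as the 665/615 ratio.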
IDH1 R132H inh: qHTS for Inhibitors of mutant isocitrate dehydrogenase 1 (IDH1): qHTS. Isocitrate dehydrogenase [NADP] cytoplasmic (Homo sapiens), O75874. IDH1-R132H enzyme, NADPH consumption, diaphorase/resazurin fluorescence. Potency, µM (titrated, usually from 76.6 µM), for inactives: at the highest dose activity change, negative = inhibition, actives largely listed as inhibitors. hit rate 0.093% among 390,000; further: potency means the concentration at half of the fitted maximal effect; on the % scale 0 is the no-effect control and ±100 the full control effect; nearly all actives have a fitted effect of over 65% in size
Target sequence (O75874 whole entry R132H, stated change not applied): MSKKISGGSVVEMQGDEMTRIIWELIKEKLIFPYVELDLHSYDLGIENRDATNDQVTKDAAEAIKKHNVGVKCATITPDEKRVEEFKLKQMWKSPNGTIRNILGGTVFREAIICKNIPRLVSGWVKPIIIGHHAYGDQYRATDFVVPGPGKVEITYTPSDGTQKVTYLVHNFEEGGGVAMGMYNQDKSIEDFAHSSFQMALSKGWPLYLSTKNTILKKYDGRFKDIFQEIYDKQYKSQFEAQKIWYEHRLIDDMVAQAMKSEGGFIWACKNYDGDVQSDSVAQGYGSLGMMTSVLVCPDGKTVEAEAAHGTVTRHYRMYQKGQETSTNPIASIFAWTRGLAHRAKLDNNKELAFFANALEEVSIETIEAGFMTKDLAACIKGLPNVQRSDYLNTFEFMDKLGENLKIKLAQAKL
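IDH1-R132H (0.5 ug/mL) preincubated 30 min with compound, then NADPH (0.016 mM) and alpha-KG (2 mM) added; 80 min at RT, pH 7.5. Remaining NADPH coupled via diaphorase/resazurin to fluorescence (540/590 nm); concentration-response curves normalized to no-enzyme control.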
GLS inhibitor: qHTS for Inhibitors of Glutaminase (GLS). GLS enzymatic activity, qHTS titration. AID 624170, 2012. hit rate 0.21% among 410,000. Glutaminase kidney isoform, mitochondrial (Homo sapiens), O94925. Potency, µM (series often up to 45.5 µM), inactives show at the highest dose activity change, negative = inhibition, most hits filed as inhibitors; further: potency means the concentration at half of the fitted maximal effect; on the % scale 0 is the no-effect control and ±100 the full control effect
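Two-point fluorescence kinetic (t0, 30 min RT) for hKGA; glutamate detected via glutamate oxidase–HRP–Amplex Red. Substrate: 1 mM L-glutamine solution; buffer 45 mM KH2PO4, pH 8.2.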
MmCpn inh: Inhibitors of TCP-1 ring complex (TRiC) of Methanococcus maripaludis (MmCpn): qHTS; Chaperonin Mm-Cpn (Methanococcus maripaludis); purified Mm-Cpn ATPase, ADP Transcreener TR-FRET; Potency, µM (highest dose often 76.9 µM), inactives show at the highest dose activity, negative = inhibition, most hits filed as inhibitors; hit rate 0.031% among 330,000; further: potency means the concentration at half of the fitted maximal effect; on the % scale 0 is the no-effect control and ±100 the full control effect; nearly all actives have a fitted effect of over 80% in size
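Measured: ADP formation by purified Mm-CPN. Conditions: 25 nM protein, 10 uM ATP, Tris pH 7.4 with Mg2+, K+ and DTT, 37°C for 30 min. Detection: Transcreener HTRF after 30 min at room temperature.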
An asterisk follows results filed as active. Only some compounds are listed: those with a hit (about 0.85% of all), similar ones and a draw of the others. Unless noted, the call rests on the fitted dose curve; in most records, active means well fitted curve in the direction sought with a large enough effect; inconclusive means small, poorly fitted or top-dose-only effect, or another doubt; inactive means no such curve, though single readings can be large; an effect the other way counts as inactive or inconclusive.

What do the screens show for `COCCNC(=O)CN(c1ccc(C)cc1)S(=O)(=O)c1ccccc1`?
GRP78 ERSR act: -3%; CCT modulator: 1; IDH1 R132H inh: 8%; GLS inhibitor: 1%; MmCpn inh: 0%

Results for CCCCCCn1c(SCC(=O)c2c(N)n(C)c(=O)n(C)c2=O)nc2ccccc21 ?
GRP78 ERSR act: -2%; CCT modulator: -2; Akt phos inh: -98%*; IDH1 R132H inh: 1%; GLS inhibitor: 0%; MmCpn inh: 0%

Results for O=C1CCCC/C1=C/Nc1ccc(S(=O)(=O)Nc2ncccn2)cc1 ?
GRP78 ERSR act: -4%; CCT modulator: 0; Akt phos inh: -120%*; IDH1 R132H inh: -2%; GLS inhibitor: -9%; MmCpn inh: -4%

Results for COCCNS(=O)(=O)c1ccc(-c2ccc(S(=O)(=O)NCCOC)cc2)cc1 ?
GRP78 ERSR act: 6%; CCT modulator: -2; Akt phos inh: inactive; IDH1 R132H inh: 5%; GLS inhibitor: -3%; MmCpn inh: -22%

What do the screens show for `CCOC(=O)c1ccc(NC(=O)CCc2nc(-c3ccccc3)no2)cc1`?
GRP78 ERSR act: -2%; CCT modulator: -1; Akt phos inh: -101%*; IDH1 R132H inh: 4%; GLS inhibitor: -11%; MmCpn inh: -2%

What do the screens show for `COc1cccc(-c2ccc(O)c(CNC(c3ccccc3)c3ccc(Cl)cc3)c2)n1` (configuration not stated)?
GRP78 ERSR act: -4%

What do the screens show for `COCc1c(C(=O)N2CCN(C3CCCC3)CC2)cnn1-c1nccc(-c2cccs2)n1`?
GRP78 ERSR act: 3%

What do the screens show for `OC1(c2ccc3c(c2)CN(Cc2ccccn2)CCO3)CCN(c2ccccc2F)CC1`?
GRP78 ERSR act: -3%

How did COc1ccccc1-c1nnc(SCc2ccccn2)n1C do in these assays?
GRP78 ERSR act: -5%; CCT modulator: -2; Akt phos inh: inactive; IDH1 R132H inh: -3%; GLS inhibitor: 4%; MmCpn inh: 1%

Results for CCC(CO)NCc1ccc(OC2CCCC2)cc1 (configuration not stated) ?
GRP78 ERSR act: -2%; CCT modulator: -26; Akt phos inh: inactive; IDH1 R132H inh: 5%; GLS inhibitor: -1%; MmCpn inh: 0%

What do the screens show for `O=C(Nc1nnc(Cc2ccccc2)s1)c1cccs1`?
GRP78 ERSR act: 1%; CCT modulator: -12; Akt phos inh: -82%*; IDH1 R132H inh: 1%; GLS inhibitor: -4%; MmCpn inh: inconclusive

What do the screens show for `CC(C)(C)c1ccccc1OCCCCN1CCCC1`?
GRP78 ERSR act: -1%; CCT modulator: -5; IDH1 R132H inh: 8%; GLS inhibitor: -6%; MmCpn inh: 1%

What do the screens show for `Cc1ccc(OCCCc2c(C)n[nH]c2C)cc1`?
GRP78 ERSR act: 6%; CCT modulator: -60*; Akt phos inh: inactive; IDH1 R132H inh: 11%; GLS inhibitor: -6%; MmCpn inh: -3%

What do the screens show for `Cc1cccc2cc(CN(Cc3nnnn3C3CCCCC3)C3CCCC3)c3nnnn3c12`?
GRP78 ERSR act: -3%; CCT modulator: -1; Akt phos inh: -116%*; IDH1 R132H inh: -2%; GLS inhibitor: -4%; MmCpn inh: -10%

How did O=c1cc(-c2ccccc2)[nH]c2nc3ccccc3n12 do in these assays?
GRP78 ERSR act: -4%; CCT modulator: 1; Akt phos inh: -107%*; IDH1 R132H inh: 3%; GLS inhibitor: -18%; MmCpn inh: -8%
